The text below walks through data of ChEMBL document CHEMBL1961873, “Compounds: GSK PKIS; Assays: Nanosyn kinase panel” (2012).

Assay [1] addresses Tyrosine-protein kinase Fer (Homo sapiens) (UniProt P16591). As to conditions: at 1 µM.
In assay [2] the target is Tyrosine-protein kinase Fes/Fps (Homo sapiens) (UniProt P07332). The note with it: at 0.1 µM.
For assay [3] the target is unchanged. The note with it: at 1 µM.
In assay [4] the target is Fibroblast growth factor receptor 1 (Homo sapiens) (UniProt P11362). As to conditions: at 0.1 µM.
The target is the same in assay [5]. As to conditions: at 1 µM.
For assay [6], the target named is Fibroblast growth factor receptor 2 (Homo sapiens) (UniProt P21802). The note with it: at 0.1 µM.
The target is the same in assay [7]. The note with it: at 1 µM.
Assay [8] deals with Fibroblast growth factor receptor 3 (Homo sapiens) (UniProt P22607). The note with it: at 0.1 µM.
The target is the same in assay [9]. The note with it: at 1 µM.
The target in assay [10] is Fibroblast growth factor receptor 4 (Homo sapiens) (UniProt P22455). The note with it: at 0.1 µM.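 Note: values are mean percent inhibition of FGFR4.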

SMILES strings stand for the structures.

Fibroblast growth factor receptor 1 (Homo sapiens), sequence (P11362 22-822 limits assumed): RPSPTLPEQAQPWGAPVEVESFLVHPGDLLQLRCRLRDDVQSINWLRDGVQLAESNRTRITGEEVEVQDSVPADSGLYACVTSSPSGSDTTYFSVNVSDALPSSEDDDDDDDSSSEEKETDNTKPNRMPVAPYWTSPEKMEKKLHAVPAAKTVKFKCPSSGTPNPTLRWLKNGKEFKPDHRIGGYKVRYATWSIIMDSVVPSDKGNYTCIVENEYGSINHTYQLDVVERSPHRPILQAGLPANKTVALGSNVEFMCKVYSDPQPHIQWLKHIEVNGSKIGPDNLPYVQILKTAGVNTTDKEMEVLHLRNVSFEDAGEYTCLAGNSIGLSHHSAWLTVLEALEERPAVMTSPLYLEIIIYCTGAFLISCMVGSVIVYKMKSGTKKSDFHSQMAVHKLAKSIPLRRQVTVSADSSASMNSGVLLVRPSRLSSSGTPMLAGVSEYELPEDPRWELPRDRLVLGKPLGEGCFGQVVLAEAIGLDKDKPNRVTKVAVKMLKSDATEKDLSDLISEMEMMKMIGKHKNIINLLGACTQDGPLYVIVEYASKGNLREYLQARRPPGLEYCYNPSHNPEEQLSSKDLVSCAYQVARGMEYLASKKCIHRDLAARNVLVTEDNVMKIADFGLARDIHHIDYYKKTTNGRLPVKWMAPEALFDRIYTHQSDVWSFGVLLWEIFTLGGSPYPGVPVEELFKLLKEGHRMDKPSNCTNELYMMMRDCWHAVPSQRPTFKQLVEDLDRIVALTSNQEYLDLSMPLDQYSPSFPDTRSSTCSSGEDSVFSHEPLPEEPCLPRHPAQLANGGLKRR
Tyrosine-protein kinase Fes/Fps (Homo sapiens), sequence (P07332 whole entry): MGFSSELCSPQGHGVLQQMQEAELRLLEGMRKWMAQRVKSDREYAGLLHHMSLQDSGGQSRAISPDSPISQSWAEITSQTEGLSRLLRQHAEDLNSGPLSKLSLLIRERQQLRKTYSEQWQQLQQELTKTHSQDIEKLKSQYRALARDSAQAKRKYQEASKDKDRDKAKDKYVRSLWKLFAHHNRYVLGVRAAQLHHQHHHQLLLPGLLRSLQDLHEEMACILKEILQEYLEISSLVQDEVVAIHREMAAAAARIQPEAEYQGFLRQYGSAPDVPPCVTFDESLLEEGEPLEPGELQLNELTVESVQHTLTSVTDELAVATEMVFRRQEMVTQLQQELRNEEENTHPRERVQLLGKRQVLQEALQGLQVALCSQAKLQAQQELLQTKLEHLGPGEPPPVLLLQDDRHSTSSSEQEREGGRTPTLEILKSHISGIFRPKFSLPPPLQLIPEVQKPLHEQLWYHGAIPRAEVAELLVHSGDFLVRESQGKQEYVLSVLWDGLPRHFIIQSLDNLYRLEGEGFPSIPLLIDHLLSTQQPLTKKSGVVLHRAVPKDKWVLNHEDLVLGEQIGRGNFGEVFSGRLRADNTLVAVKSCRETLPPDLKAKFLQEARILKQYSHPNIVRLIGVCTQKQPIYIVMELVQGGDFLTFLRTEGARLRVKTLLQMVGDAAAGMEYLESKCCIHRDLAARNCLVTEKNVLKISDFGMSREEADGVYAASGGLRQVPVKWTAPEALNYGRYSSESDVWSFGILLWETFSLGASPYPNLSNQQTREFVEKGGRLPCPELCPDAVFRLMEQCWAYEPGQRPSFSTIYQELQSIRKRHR
Tyrosine-protein kinase Fer (Homo sapiens), sequence (P16591 whole entry, looked up): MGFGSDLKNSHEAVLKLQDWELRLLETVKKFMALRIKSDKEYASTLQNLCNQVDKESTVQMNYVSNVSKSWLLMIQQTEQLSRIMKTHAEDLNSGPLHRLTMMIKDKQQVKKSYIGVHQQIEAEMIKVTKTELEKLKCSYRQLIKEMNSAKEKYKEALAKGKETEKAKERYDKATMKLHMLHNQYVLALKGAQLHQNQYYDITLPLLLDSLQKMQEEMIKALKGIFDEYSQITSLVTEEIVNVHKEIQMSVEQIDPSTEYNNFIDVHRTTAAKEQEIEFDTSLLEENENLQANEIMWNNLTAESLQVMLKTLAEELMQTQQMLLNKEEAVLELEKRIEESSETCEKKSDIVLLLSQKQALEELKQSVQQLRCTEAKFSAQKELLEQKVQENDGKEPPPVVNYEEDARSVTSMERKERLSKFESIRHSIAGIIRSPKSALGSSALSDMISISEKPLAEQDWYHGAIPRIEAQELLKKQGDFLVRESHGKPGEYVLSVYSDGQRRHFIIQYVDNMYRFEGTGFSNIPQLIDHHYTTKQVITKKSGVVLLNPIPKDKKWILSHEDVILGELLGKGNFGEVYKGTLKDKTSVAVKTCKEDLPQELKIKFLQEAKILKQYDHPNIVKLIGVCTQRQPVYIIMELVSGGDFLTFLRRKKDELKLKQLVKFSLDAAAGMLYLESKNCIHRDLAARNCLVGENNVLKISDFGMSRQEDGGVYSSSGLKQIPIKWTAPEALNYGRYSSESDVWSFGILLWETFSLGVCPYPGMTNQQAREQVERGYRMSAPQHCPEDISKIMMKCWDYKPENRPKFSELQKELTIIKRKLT
Fibroblast growth factor receptor 2 (Homo sapiens), sequence (P21802 22-821 limits assumed): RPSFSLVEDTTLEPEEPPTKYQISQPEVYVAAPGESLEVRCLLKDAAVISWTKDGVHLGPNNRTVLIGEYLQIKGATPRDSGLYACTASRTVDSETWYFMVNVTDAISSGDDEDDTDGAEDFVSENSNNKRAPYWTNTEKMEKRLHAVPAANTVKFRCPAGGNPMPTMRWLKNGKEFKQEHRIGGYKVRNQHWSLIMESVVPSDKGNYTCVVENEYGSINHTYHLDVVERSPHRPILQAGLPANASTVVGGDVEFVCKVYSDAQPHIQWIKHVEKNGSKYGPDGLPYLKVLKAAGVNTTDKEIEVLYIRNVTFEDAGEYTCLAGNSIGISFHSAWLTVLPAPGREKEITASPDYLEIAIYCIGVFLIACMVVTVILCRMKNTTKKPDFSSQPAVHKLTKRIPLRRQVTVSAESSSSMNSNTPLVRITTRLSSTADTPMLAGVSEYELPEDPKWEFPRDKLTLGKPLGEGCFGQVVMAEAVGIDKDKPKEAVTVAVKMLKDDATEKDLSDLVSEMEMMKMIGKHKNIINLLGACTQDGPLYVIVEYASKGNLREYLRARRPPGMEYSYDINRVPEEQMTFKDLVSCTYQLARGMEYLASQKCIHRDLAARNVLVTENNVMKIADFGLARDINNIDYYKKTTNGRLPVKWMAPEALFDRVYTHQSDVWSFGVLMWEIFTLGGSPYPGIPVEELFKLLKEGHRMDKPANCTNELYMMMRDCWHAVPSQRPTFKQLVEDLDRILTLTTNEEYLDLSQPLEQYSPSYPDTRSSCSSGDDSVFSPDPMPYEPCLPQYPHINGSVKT
Fibroblast growth factor receptor 4 (Homo sapiens), sequence (P22455 22-802 limits assumed): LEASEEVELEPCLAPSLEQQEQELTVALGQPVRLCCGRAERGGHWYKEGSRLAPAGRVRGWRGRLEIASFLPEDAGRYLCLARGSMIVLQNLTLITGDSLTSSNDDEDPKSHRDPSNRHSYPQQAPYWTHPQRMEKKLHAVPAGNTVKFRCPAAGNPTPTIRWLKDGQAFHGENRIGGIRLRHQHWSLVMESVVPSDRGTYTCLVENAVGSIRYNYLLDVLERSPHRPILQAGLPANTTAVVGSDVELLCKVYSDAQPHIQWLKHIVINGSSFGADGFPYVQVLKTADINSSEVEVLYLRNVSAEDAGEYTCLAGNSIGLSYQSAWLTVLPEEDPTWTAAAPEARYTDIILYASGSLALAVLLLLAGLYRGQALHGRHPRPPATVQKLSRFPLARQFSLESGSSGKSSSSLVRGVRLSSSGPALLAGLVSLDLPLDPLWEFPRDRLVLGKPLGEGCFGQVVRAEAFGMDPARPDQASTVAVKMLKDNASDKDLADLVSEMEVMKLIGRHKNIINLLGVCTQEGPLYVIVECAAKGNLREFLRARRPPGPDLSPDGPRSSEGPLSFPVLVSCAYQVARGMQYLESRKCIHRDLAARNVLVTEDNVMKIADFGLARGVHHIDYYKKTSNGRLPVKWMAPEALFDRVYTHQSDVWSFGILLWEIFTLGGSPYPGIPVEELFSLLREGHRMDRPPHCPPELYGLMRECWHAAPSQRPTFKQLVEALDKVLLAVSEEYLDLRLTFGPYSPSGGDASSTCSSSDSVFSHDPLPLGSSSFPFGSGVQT
Fibroblast growth factor receptor 3 (Homo sapiens), sequence (P22607 23-806 limits assumed): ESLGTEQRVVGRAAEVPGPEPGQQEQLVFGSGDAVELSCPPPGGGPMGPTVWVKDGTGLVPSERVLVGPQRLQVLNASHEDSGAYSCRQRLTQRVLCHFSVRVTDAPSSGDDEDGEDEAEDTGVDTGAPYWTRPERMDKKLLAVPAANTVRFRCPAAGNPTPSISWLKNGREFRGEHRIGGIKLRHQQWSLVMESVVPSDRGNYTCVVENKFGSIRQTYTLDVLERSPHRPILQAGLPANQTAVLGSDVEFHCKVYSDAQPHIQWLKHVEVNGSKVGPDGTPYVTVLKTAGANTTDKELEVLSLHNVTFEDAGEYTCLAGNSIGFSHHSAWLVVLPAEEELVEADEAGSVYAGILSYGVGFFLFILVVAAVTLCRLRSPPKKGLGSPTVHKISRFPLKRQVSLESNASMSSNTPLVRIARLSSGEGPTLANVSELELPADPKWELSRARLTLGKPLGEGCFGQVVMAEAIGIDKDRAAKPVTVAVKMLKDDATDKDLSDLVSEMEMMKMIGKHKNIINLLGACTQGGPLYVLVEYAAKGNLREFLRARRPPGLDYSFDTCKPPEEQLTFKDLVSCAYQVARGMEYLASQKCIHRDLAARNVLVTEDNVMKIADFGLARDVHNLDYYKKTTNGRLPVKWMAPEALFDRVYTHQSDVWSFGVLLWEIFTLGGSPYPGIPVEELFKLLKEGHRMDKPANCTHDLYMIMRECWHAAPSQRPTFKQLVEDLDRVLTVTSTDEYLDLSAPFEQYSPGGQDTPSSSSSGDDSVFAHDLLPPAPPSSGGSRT

Regarding `C#Cc1cccc(Nc2ncnc3ccc(OCCCCNCCS(C)(=O)=O)cc23)c1`, the inhibition in [1] is 3.37%; in assay [2], 2.69%; in [3] it was 6.01%; in assay [4], 0.37%; in [5], 0.98%; in [6], 1.4%. The inhibition is 2.36% in [7], 5.79% in assay [8], 3.33% in assay [9] and -4.44% in assay [10].
Take `FC(F)(F)c1cccc(Nc2nccc(-c3cnn4nc(-c5ccccc5)ccc34)n2)c1`: the inhibition in [1] is 4.03%; in [2] it was 1.27%; in assay [3], 2.38%; in [4] it was -1.25%; in assay [5] it was -0.07%; in [6] it was 1.56%. In addition, the inhibition in assay [7] was 3.34%; in assay [8] it was 1.31%; in assay [9], 2.97%; in assay [10], -0.29%.
For the compound `O=C(Nc1n[nH]c2nc(-c3ccc(O)cc3)c(Br)cc12)C1CC1`, the inhibition was determined as 7.42% in [1]; 3.04% in assay [2]; 3.83% in assay [3]; 7.1% in assay [4]; 21.4% in assay [5]; 7.18% in assay [6]. The inhibition in assay [7] was 17.9%; in [8], 8.23%; in assay [9], 12.5%; in assay [10], 0.04%.
As to `NS(=O)(=O)c1ccc(Nc2cc(-c3ccc(O)c(F)c3)n[nH]2)cc1`, the inhibition in assay [1] was 14.1%; in [2], -3.61%; in assay [3] it was -0.97%; in assay [4], -2.91%; in assay [5], 8.63%; in assay [6] it was -4.17%. Moreover, the inhibition worked out at 9.61% in assay [7], 1.11% in assay [8], 8.58% in assay [9] and 1.23% in assay [10].
In the case of `COc1ccc2cc(-c3c(-c4ccncc4)nc(-c4ccc(S(C)(=O)=O)cc4C)n3C)ccc2c1`, the inhibition was 6.59% in [1]; 3.14% in [2]; 3.35% in assay [3]; 2.35% in assay [4]; 6.54% in [5]; 3.92% in assay [6]. For the same compound, the inhibition was 6.16% in [7], 4.02% in [8], 6.07% in assay [9] and -7.02% in [10].
On to `O=C(NCC1CC1)c1ccc(-c2cccc(C(=O)NC3CC3)c2)cc1`, for which the inhibition was -1.83% in assay [1]; 1.39% in assay [2]; 1.59% in assay [3]; 2.86% in [4]; 8.03% in assay [5]; 3.33% in [6]. Besides, the inhibition in assay [7] was 10.1%; in [8] it was 4.92%; in assay [9], 9.43%; in assay [10], -0.02%.
With `CNC(=O)c1cncc(/C=C/c2c(C)cccc2C)c1`, the inhibition is 3.37% in assay [1]; -0.51% in [2]; -0.68% in assay [3]; -3.96% in assay [4]; -3.96% in assay [5]; -3.46% in [6]. The inhibition in [7] is -2.09%; in assay [8], -2.67%; in assay [9], -3.86%; in [10] it was -4.63%.
In the case of `O=C1Nc2ccc(I)cc2C1=Cc1cc(Br)c(O)c(Br)c1`, the inhibition in assay [1] amounted to 4.37%; in [2] it was 3.93%; in [3], 4.1%; in [4] it was 5.92%; in [5] it was 2.51%; in assay [6], 8.24%. Also, the inhibition was determined as 7.14% in assay [7], 6.43% in [8], 5.73% in [9] and 5.1% in assay [10].
On to `NCc1ccc(-n2c(-c3nonc3N)nc3cnccc32)cc1`, for which the inhibition in [1] was 5.77%; in assay [2], 12.8%; in assay [3] it was 13%; in assay [4] it was 4.07%; in assay [5], 6.76%; in assay [6], 6.5%. Besides, the inhibition was 9.9% in [7], 9.59% in assay [8], 6.14% in assay [9] and -4.29% in assay [10].
For the compound `CCN(CC)Cc1ccc(Nc2nccc(-c3cnn4ncccc34)n2)cc1`, the inhibition in assay [1] was found to be 15.5%; in assay [2], 5.99%; in [3], 28%; in [4], 1.77%; in assay [5] it was 11.6%; in assay [6] it was 4.18%. In addition, the inhibition in [7] was 8.8%; in assay [8], 2.66%; in assay [9], 5.35%; in assay [10], -1.71%.
Take `COc1ccc(-c2ccc3c(NC(=O)C4CC4)n[nH]c3n2)cc1`: the inhibition in [1] is 3.63%; in assay [2], 0.69%; in [3], 0.62%; in assay [4] it was -1.21%; in assay [5] it was 0.21%; in [6] it was 0.09%. Moreover, the inhibition was 0.42% in [7], 1.8% in assay [8], 0.95% in assay [9] and -0.34% in [10].
With `NC(=O)c1cc(-c2ccncc2)cc(-c2ccccc2)c1N`, the inhibition amounted to 4.57% in assay [1]; 3.8% in [2]; 3.92% in assay [3]; 8.68% in [4]; 6.54% in assay [5]; 5.47% in [6]. In addition, the inhibition in assay [7] worked out at 8.42%; in [8], 7.6%; in [9], 6.17%; in assay [10] it was 0.6%.
Consider `CN1CCN(CCCNc2nc3ccc(Oc4ccc(NC(=O)Nc5cc(C(F)(F)F)ccc5F)cc4)cc3[nH]2)CC1`, for which the inhibition is 3.71% in [1]; 1.57% in assay [2]; 1.53% in [3]; -4.14% in assay [4]; 0.63% in [5]; -1.49% in assay [6]. Further, the inhibition was 1.51% in assay [7], -0.95% in [8], -0.55% in assay [9] and -2.64% in assay [10].
For `Fc1ccc(-c2nc3n(c2-c2ccncc2)CCS3)cc1`, the inhibition in assay [1] is 2.81%; in assay [2] it was 2.58%; in assay [3], 2.75%; in assay [4], -4.07%; in assay [5], 1.42%; in assay [6] it was -0.33%. Also, the inhibition in assay [7] is 1.72%; in assay [8], 2.38%; in assay [9], 0.09%; in [10], -6.29%.
In the case of `COc1cc(C)c(N(C)C(=O)CN(C)C)cc1Nc1nc(Nc2cccc(F)c2C(N)=O)c2cc[nH]c2n1`, the inhibition in [1] is 23%; in [2] it was 5.04%; in [3], 10.7%; in [4], 0.07%; in assay [5] it was -3.58%; in assay [6] it was -2.28%. In addition, the inhibition in assay [7] was -2.01%; in assay [8], -0.36%; in [9], -2.8%; in assay [10], -3.66%.
`Cc1ccc(C(=O)NC(C)C)cc1-c1ccc(C(=O)NCC2CC2)cc1`: the inhibition in assay [1] was -1.61%; in [2], -2.77%; in assay [3], -3%; in [4], -5.37%; in assay [5] it was -2.8%; in assay [6], -4.22%. For the same compound, the inhibition in assay [7] was -3.57%; in [8], -4.95%; in assay [9], -3.57%; in assay [10], 1.18%.
On to `COc1cc2ncn(-c3cc(OCCc4ccccc4)c(C(N)=O)s3)c2cc1OC`, for which the inhibition in assay [1] turned out to be 1.49%; in [2] it was 1.6%; in assay [3], 1.71%; in assay [4], 14.8%; in [5] it was 2.62%; in assay [6], 1.97%. In addition, the inhibition in assay [7] was 3.63%; in assay [8], 2.83%; in [9], 2.85%; in assay [10], -0.14%.

What is called inhibition is the change of the read-out against control, counted positive when it falls.
